# Screening data: PubChem, Broad Institute
# Tg IFNy HTS – blocks Toxoplasma gondii growth in the presence of IFN-gamma | actives 3.8% (n = 69,000) | Toxoplasma gondii growth in IFN-gamma-treated host cells; stronger effect = lower value | activity change, negative = inhibition, % (concentration not given with the values) | AID 1259416; in the data active means activity change below about -70%, passing the limit was not always enough;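 further: host cells are HeLa cells infected with Toxoplasma gondii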
# An asterisk follows results filed as active; ! = not confirmed by another sample. This is one part of a sample in which hits are shown more often than they occur.
SMILES,Tg IFNy HTS
Cc1noc(C)c1S(=O)(=O)NCc1ccc2c(c1)CCO2,-10.2
O=C1C[C@H]2[C@H](CCN2S(=O)(=O)c2cccc(F)c2)N1,98.0
O=c1c(Cl)c(-n2cccn2)cnn1-c1ccc(Cl)cc1Cl,56.0
O=C(c1ccoc1)N1CCc2ncnc(C3CCOC3)c2CC1 (configuration not stated),77.1
C#CCOc1ccc(C2SC(C)=Nc3c2c(C)nn3-c2ccc(OC)cc2)cc1OC (configuration not stated),189.2
FC(F)(F)c1ccc(-c2cc(NC3CCNCC3)nc3[nH]ccc23)nc1,-3.2
CC(=O)O[C@H]1C(=O)[C@@]2(C)C([C@H](OC(=O)c3ccccc3)[C@]3(O)C[C@H](OC(=O)[C@H](O)[C@@H](NC(=O)c4ccccc4)c4ccccc4)C(C)=C1C3(C)C)[C@]1(OC(C)=O)CO[C@@H]1C[C@@H]2O (some centres not stated),-79.2*
COc1ccc(S(=O)(=O)N2CCc3nc(-c4ccccc4)sc3C2)cc1,-19.7
COc1ccc(C(C)C)cc1-c1c(-c2ccccc2)ncn1CCC(N)=O,-4.3
COc1cccc(CNC(=O)N2CCc3nc(-c4ccccc4)sc3C2)c1,32.7
CN(C)CCCN1c2ccccc2Sc2ccc(C(F)(F)F)cc21,-89.3*!
Fc1ccc(-c2noc(-c3ccc4c(c3)OCO4)n2)cc1,6.4
C=CC(=O)Nc1cc(Nc2nccc(-c3cn(C)c4ccccc34)n2)c(OC)cc1N(C)CCN(C)C,-74.0*
CCCCCCCC(=O)O,12.5
O=C(Nc1ccc2sc3ccccc3c(=O)c2c1)c1cc(F)c(F)cc1Cl,-16.3
C[C@]12OC(C[C@]1(O)CO)n1c3ccccc3c3c4c(c5c6ccccc6n2c5c31)CNC4=O,-82.1*
C[C@H]1CN([C@@H](C)CO)S(=O)(=O)c2ccc(C#CC(C)(C)O)cc2O[C@@H]1CN(C)Cc1ccc(F)cc1,-1.9
CCOC(=O)c1c(NC(=O)Nc2ccc(C)cc2)sc2c1CCN(C(=O)OCC)C2,-97.2*
O=C(O)c1ccc(C2CCN(C(=O)c3cccc(-c4ncc[nH]4)c3)C2)cc1 (configuration not stated),-1.0
CCn1cc(S(=O)(=O)NCC(c2ccc(OC)cc2)c2c[nH]c3ccccc23)cn1 (configuration not stated),-36.2
CC(C)[C@H](NS(=O)(=O)c1ccc(-c2ccc(Br)cc2)cc1)C(=O)O,36.9
CCc1ccc(C(=O)N2CCCn3nnc(CN4CCOCC4)c3C2)cc1,1.3
COc1ccc(Cc2nn3c(=O)c(C)nnc3s2)cc1,-16.5
CCCCN(C)C(=O)c1nc(-c2cccc(F)c2)n2c1CCCCC2,-17.0
CS(=O)(=O)c1cnc(N2CCCCC2)nc1C1CCN(C(=O)Cc2ccsc2)CC1,-18.7
SMILES,Tg IFNy HTS
O=C(Cc1ccc(F)cc1)N1CCn2cc(Cn3cncn3)nc2C1,6.4
Cc1cccnc1CN1CCN(Cc2cccc(OC3CCCC3)c2)CC1,-8.4
COc1ccc(-c2cc(C3CNC3)nc(C)n2)cc1,-77.2*
COc1ccc(-c2nnc(-c3nc(NCc4ccccc4C)c4ccccc4n3)o2)cc1,32.0
Cc1ccc(S(=O)(=O)NCCc2csc(-c3ccc(F)cc3)n2)c(C)c1,-11.0
Cc1ccc(CC(=O)N2CC[C@@H]3C[C@H](c4n[nH]c(C)n4)O[C@H]3C2)cc1,-0.4
FC(F)(F)c1cccc(N2CCN(c3nc(-c4ccc(Cl)cc4)nc4ccccc34)CC2)c1,-22.2
C[C@@H]1CN([C@@H](C)CO)S(=O)(=O)c2ccc(C#Cc3ccccc3F)cc2O[C@@H]1CN(C)C(=O)Cc1cccnc1,-8.4
O=C(NCc1coc(-c2ccccc2)n1)c1cccc2ccnn12,-79.8*
COc1ccc2c(c1)OCC(Cc1ccc(OC)c(OC(C)=O)c1)C2=O (configuration not stated),-84.0*
Nc1ccc2ncnc(NCCc3ccc(Oc4ccccc4)cc3)c2c1,-70.6*
COC(=O)c1ccc(NC(=O)CSc2nnc3c(n2)[nH]c2ccc(F)cc23)cc1,-70.4*
COc1ccccc1-c1nc(C)c2c(C)c(C#N)sc2n1,7.1
NC(=O)N/N=C/c1ccc(Oc2ccc(F)cc2)cc1,19.1
COc1ccc(CN2C3(CCN(C(=O)NC4CCCC4)C3)c3ccccc3S2(=O)=O)cc1 (configuration not stated),-6.6
COc1ccc(NC2=NC(c3ccc(Cl)cc3)n3c(nc(C)cc3=O)N2)cc1 (configuration not stated),-85.5*
Cc1cc(C)cc(NC(=O)Cn2ncc3c(N4CCN(c5ccccn5)CC4)ncnc32)c1,-62.8
Cc1cc(C(=O)N2CCCC(c3ccc(Cc4ccc(Cl)cc4)cn3)C2)nc(N(C)C)n1 (configuration not stated),-89.7*
Cc1c(Cl)cccc1NC(=O)c1c(O)c2ccccc2[nH]c1=O,302.6
Cc1nnc(Sc2c(N)n(C)c(=O)[nH]c2=O)s1,2.9
C[C@@H]1CN([C@@H](C)CO)C(=O)CCCn2nncc2CO[C@@H]1CN(C)Cc1cccc(C(F)(F)F)c1,27.3
C[C@]12CCC3c4ccc(OS(=O)(=O)O)cc4CCC3C1CCC2=O (some centres not stated),17.4
Cc1ccc(NC(=O)NCC(c2cccnc2)c2cn(C)c3ccccc23)c(C)c1 (configuration not stated),153.0
c1ccc(OCC2CN(c3ncccn3)Cc3cncn3C2)nc1 (configuration not stated),8.1
Cc1ccc(-n2c(SCc3nc(-c4ccccc4C)oc3C)nc3c(=O)[nH]cnc32)cc1,108.7
SMILES,Tg IFNy HTS
CCOC(=O)c1nc(NCc2ccccc2Cl)c2ccccc2n1,68.3
COc1ccc(Cn2ccc3ccc(C(=O)NO)cc32)cc1,-0.1
N#Cc1ccc(-c2ccc3c(c2)[C@H]2[C@H](CCN2C(=O)C2CCCCC2)[C@@H](CO)N3)cc1,-62.6
CC(Nc1ccc(-c2nccn2C)nn1)c1ccccc1 (configuration not stated),204.8
O=C(c1ccncc1)N1CCCC(c2nc(-c3cccnc3)no2)C1 (configuration not stated),-7.9
O=C(C[C@@H]1C[C@@H]2C=C[C@H]1C2)NCc1ccccc1-n1cncn1,-41.8
CCc1cccc(NC(=O)CCN2CCN(c3ccncc3)CC2)c1,-32.6
COc1ccc(NC(=O)c2cncc(NS(=O)(=O)c3ccc(Br)cc3)c2)cc1,23.8
O=C(NCCO)c1cc(-c2ccn(C3CCCC3)n2)n2ccccc12,-7.3
CC1CCC(CNC(=O)c2ccc(Cn3cnnn3)cc2)(N2CCCCC2)CC1 (configuration not stated),-3.9
CC(C)=CCc1c(O)cc2oc(C)cc(=O)c2c1O,1.8
Cc1cccc(-c2nc(C)c(CCNS(=O)(=O)c3ccc(-c4ccccc4)cc3)s2)c1,-83.9*
COC(=O)c1c(C)nc2n(Cc3ccccc3)c3ccccc3n12,-84.3*
COc1cc(-c2nc3c(C)cccc3cc2CO)cc(OC)c1OC,29.8
Cn1cc(S(=O)(=O)N2CCCCC2CCc2ccccc2)cn1 (configuration not stated),1.3
CN1CCN(CCn2cnc(-c3ccccc3)c2-c2cnc[nH]2)CC1,-2.4
COc1ccccc1C(=O)N1CCC2(CC1)Nc1ccc(Cl)cc1-n1cccc12,61.9
Cc1cc(-n2cccn2)ccc1CN1CCCC(OCc2cccnc2)C1 (configuration not stated),6.7
Cc1ccc(N2CCN(C(=O)c3cccc4[nH]cc(CN5CCCC5)c34)CC2)cc1,-63.1
O=C(Nc1ccc(Oc2c(F)c(F)c(F)c(F)c2F)cc1)OC1CCN2Cc3ccccc3N=C12 (configuration not stated),-98.8*
COc1nc(N)nc2c1ncn2[C@@H]1O[C@H](CO)[C@@H](O)[C@@H]1O,14.4
CN(Cc1ccon1)c1ccc(-c2nc(Cc3ccccc3)no2)cn1,24.0
COc1cccc(C(=O)N2CCC3(CC2)Nc2ccc(C)c(C)c2-n2cccc23)c1,48.8
CCOC(=O)c1noc(C)c1C(=O)CSc1nc(C)c(C)c(C)c1C#N,20.3
C=CCN(Cc1ccccn1)Cc1ncc[nH]1,7.0
CC1=Nc2ccc(-c3ccccc3)cc2C1(C)C,-98.9*
CC(=O)C(C)(C)OC(=O)NCc1cccs1,31.6
CC(C)CS(=O)(=O)N1CCc2cc(C(=O)N(C)C)c(NC(C)C)nc2CC1,-6.7
O=C(NC(=O)c1c(F)cccc1Cl)c1ccccc1O,-60.1
